Results filed as inconclusive are left out. Active and inactive are the calls of the source. Unless noted, calls come from the whole dose curve; as a rule, active = well fitted curve in the direction sought with a large enough effect in the repeat runs; inconclusive = weak or mixed curves; inactive = no such curve, though single readings can be large; an effect the other way counts as inactive or inconclusive.
Columns and labels:
[1] = qHTS assay to identify small molecule agonists of the vitamin D receptor (VDR) signaling pathway - cell viability counter screen (AID 743224); note: series mostly up to about 63 µM; % is set by controls: 0 for no effect and ±100 for the full control effect; nearly all actives have a fitted effect of over 50% in size
How it was run: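 Cytotoxicity counter screen: VDR-bla cells, 16 h compound exposure at 37C, 5% CO2; CellTiter-Glo luminescence, 30 min RT, same wells as bla read.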

[2] = qHTS assay to identify small molecule antagonists of the vitamin D receptor (VDR) signaling pathway - cell viability counter screen (AID 743225); note: % is set by controls: 0 for no effect and ±100 for the full control effect; nearly all actives have a fitted effect of over 50% in size
How it was run: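 In this counter screen, VDR-bla HEK 293T cells receive test compound plus 3 nM final calcitriol for 16 h at 37C. Room-temperature steps of 2 h with the beta-lactamase substrate, then 30 min with CellTiter-Glo, precede the luminescence read.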

[3] = qHTS assay to identify small molecule agonists of the NFkB signaling pathway - cell viability counter screen (AID 1159515; calls by dose curve; note: series mostly up to about 61 µM; % is set by controls: 0 for no effect and ±100 for the full control effect; nearly all actives have a fitted effect of over 55% in size)
How it was run: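 ME-180 NFkB-bla cells, 2,000/well; overnight attach; compound 5 hr, 37 C/5% CO2; LiveBLAzer substrate 1.5 hr RT; then CellTiter-Glo in same wells, 30 min RT, luminescence read.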

[4] = qHTS assay to identify small molecule agonists of the endoplasmic reticulum stress response signaling pathway (AID 1159516; active = well fitted activation curve with a large enough effect in the signal ratio in the repeat runs, not every such curve was filed as active; the % refers to the signal ratio; note: % is set by controls: 0 for no effect and ±100 for the full control effect)
How it was run: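 HeLa ESRE-bla reporter line; cpd 5 h, 37 C/5% CO2; LiveBLAzer B/G FRET substrate 2 h RT; ex 405, em 460/530 nm.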

[5] = qHTS assay to identify small molecule agonists of the endoplasmic reticulum stress response signaling pathway - cell viability counter screen (AID 1159517; calls by dose curve;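 note: HeLa cells carrying an ER stress response element beta-lactamase reporter; series mostly up to about 61 µM; % is set by controls: 0 for no effect and ±100 for the full control effect; nearly all actives have a fitted effect of over 50% in size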)
How it was run: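 After overnight attachment, ESRE-bla HeLa cells were treated with Tox21 library compounds for 5 hr. CellTiter-Glo luminescence, read 30 min post-addition at room temperature, reported viability.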

[6] = qHTS assay to identify small molecule antagonists of the retinoid-related orphan receptor gamma (ROR-gamma) signaling pathway - cell viability counter screen (AID 1159520); note: % is set by controls: 0 for no effect and ±100 for the full control effect; nearly all actives have a fitted effect of over 50% in size
How it was run: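 Cytotoxicity was read from cellular ATP (CellTiter-Glo luminescence) after 16 hr at 37 C with 1 uM doxycycline induction. The inducer was added 2 hr after compound transfer to Tet-on ROR gamma CHO cells.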

[7] = target: Nuclear receptor ROR-gamma (Homo sapiens) (UniProt P51449); experiment: qHTS assay to identify small molecule antagonists of the retinoid-related orphan receptor gamma (ROR-gamma) signaling pathway (AID 1159521; note: nearly all actives have a fitted effect of over 50% in size; note: potency is the fitted concentration of half-maximal effect)
How it was run: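 Screening format: cell-based luciferase reporter in CHO cells with doxycycline-inducible RORγ. Compound pre-exposure lasts 2 h, doxycycline is 1 uM final, induction runs 16 h at 37 C, and ONE-Glo luminescence is read.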

[8] = qHTS assay to identify small molecule agonists of the AP-1 signaling pathway - cell viability counter screen (AID 1159525; calls by dose curve; note: nearly all actives have a fitted effect of over 55% in size)
How it was run: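 Intracellular ATP by Cell Titer Glo luminescence (30 min, RT) in the same ME-180 AP-1-bla wells after the 5 h compound exposure at 37 °C. Normalised to tetra n-octyl ammonium bromide and DMSO controls.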

[9] = qHTS assay to identify small molecule agonists of the AP-1 signaling pathway (AID 1159526; calls by dose curve; note: % is set by controls: 0 for no effect and ±100 for the full control effect)
[10] = qHTS assay to identify small molecule agonists of the RXR signaling pathway - cell viability counter screen (AID 1159529)
How it was run: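 Viability read-out for the RXR-alpha agonist qHTS: luminescent CellTiter-Glo signal after 30 min at RT. HEK 293T bla reporter cells, 2% charcoal-stripped FBS, 16 hr compound incubation; tetraoctyl ammonium bromide as cytotoxic control.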

[11] = qHTS assay to identify small molecule antagonists of the retinoid acid receptor (RAR) signaling pathway - cell viability counter screen (AID 1159551); note: % is set by controls: 0 for no effect and ±100 for the full control effect; nearly all actives have a fitted effect of over 35% in size
How it was run: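 C3RL4 RARE-luciferase line; cpds + retinol 1 uM final, 6 h, 37 C/5% CO2; CellTiter-Glo ATP luminescence, 30 min RT.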

[12] = qHTS assay to identify small molecule antagonists of the retinoic acid receptor (RAR) signaling pathway (AID 1159552; note: nearly all actives have a fitted effect of over 50% in size; note: potency is the fitted concentration of half-maximal effect)
How it was run: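 Using a RARE-driven luciferase construct in C3RL4 cells, retinol at 1 uM final provided the agonist stimulus while compounds were co-applied. After 6 hours at 37 C, luminescence was recorded to flag inhibitors of retinol signaling.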

[13] = qHTS assay to identify small molecule agonists of the retinoic acid receptor (RAR) signaling pathway (AID 1159553); note: % is set by controls: 0 for no effect and ±100 for the full control effect
How it was run: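 RARE-luc C3RL4 cells; overnight attachment 37 C/5% CO2; compound (DMSO) 6 hr; luciferase reagent, 30 min RT; luminescence read-out.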

[14] = qHTS assay to identify small molecule antagonists of the estrogen related receptor (ERR) signaling pathway from Tox21 library - cell viability counter screen (AID 1224834); note: nearly all actives have a fitted effect of over 30% in size; note: potency is the fitted concentration of half-maximal effect
How it was run: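 Multiplexed viability counter screen in ERR cells: 17.5 h compound exposure at 37 C, CellTiter-Fluor added, 30 min at 37 C/5% CO2, fluorescence read.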

[15] = qHTS assay to identify small molecule antagonists of the estrogen related receptor signaling pathway with the pleiotropic PPARgamma coactivator (PGC) cell viability counter screen (AID 1224822; note: series mostly up to about 46 µM; % is set by controls: 0 for no effect and ±100 for the full control effect)
How it was run: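 Fluorescence read-out of CellTiter-Fluor after 30 min at 37 C; PGC/ERR cells, 2,000 per well, had been exposed to DMSO-dissolved compounds for 17.5 h following a 6 h pre-incubation.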

[16] = target: Retinoic acid receptor RXR-alpha (Homo sapiens) (UniProt P19793); experiment: qHTS assay to identify small molecule agonists of the RXR signaling pathway (AID 1159527; calls by dose curve; note: % is set by controls: 0 for no effect and ±100 for the full control effect; nearly all actives have a fitted effect of over 35% in size)
How it was run: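 Fluorescence ratio readout (460 vs 530 nm) from GeneBLAzer RXR-alpha HEK 293T cells after 16 hr compound treatment; cells seeded 5 hr beforehand in low-serum, charcoal-stripped medium.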

[17] = qHTS assay to identify small molecule agonists of the estrogen related receptor (ERR) signaling pathway (AID 1224820); note: % is set by controls: 0 for no effect and ±100 for the full control effect
How it was run: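 Following a 6 h settling period, 2,000 ERR cells per well receive DMSO-dissolved compounds by pin tool and incubate 18 h at 37 C; agonist activity is scored from One-Glo luminescence read 30 min post-addition.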

[18] = qHTS assay to identify small molecule agonists of the estrogen related receptor signaling pathway with the pleiotropic PPARgamma coactivator (PGC) (AID 1224823); note: % is set by controls: 0 for no effect and ±100 for the full control effect
How it was run: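 In this quantitative high-throughput screen, an 18 h, 37 C treatment of PGC/ERR cells with compounds in DMSO preceded a One-Glo luminescence read taken after 30 min at room temperature.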

Retinoic acid receptor RXR-alpha (Homo sapiens), sequence (P19793 whole entry, looked up): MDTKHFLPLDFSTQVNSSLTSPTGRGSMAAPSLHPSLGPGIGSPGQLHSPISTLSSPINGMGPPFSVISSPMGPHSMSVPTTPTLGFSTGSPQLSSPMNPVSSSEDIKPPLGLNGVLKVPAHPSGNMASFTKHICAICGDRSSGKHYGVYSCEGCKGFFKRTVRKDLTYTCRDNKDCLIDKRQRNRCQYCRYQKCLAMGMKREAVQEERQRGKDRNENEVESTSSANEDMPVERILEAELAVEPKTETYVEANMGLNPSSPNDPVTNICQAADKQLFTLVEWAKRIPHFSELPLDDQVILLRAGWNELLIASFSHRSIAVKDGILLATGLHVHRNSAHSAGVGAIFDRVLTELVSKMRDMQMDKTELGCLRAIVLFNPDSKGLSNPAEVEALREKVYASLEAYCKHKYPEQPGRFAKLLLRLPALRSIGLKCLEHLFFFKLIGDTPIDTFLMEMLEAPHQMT

CC(=O)O[C@@H]1C(=O)O[C@@H]2[C@H]1OC(=O)[C@@H]2OC(C)=O
inactive: Potency [1] | Potency [2] | Potency [3] | Potency [4] | outcome [5] | Potency [6] | Potency [7] | Potency [8] | Potency [9] | Potency [10] | Potency [11] | Potency [12]

CC1(C)[C@H]2CC[C@]1(C)[C@H](O)C2
inactive: Potency [1] | Potency [2] | Potency [3] | Potency [4] | outcome [5] | Potency [6] | Potency [7] | Potency [8] | Potency [9] | Potency [10] | Potency [11]

Cc1ccc(C(N)=O)cc1N
inactive: Potency [1] | Potency [2] | Potency [3] | Potency [4] | outcome [5] | Potency [6] | Potency [7] | Potency [8] | Potency [9] | Potency [10] | Potency [11]

Cn1c(=O)c2c(ncn2CC(O)CO)n(C)c1=O (stereo not given)
inactive: Potency [1] | Potency [2] | Potency [3] | Potency [4] | outcome [5] | Potency [6] | Potency [7] | Potency [8] | Potency [9] | Potency [10] | Potency [11] | Potency [12]

Cc1ccc(C(C)c2ccc(C)c(C)c2)cc1C
inactive: Potency [1] | Potency [2] | Potency [3] | Potency [4] | outcome [5] | Potency [6] | Potency [7] | Potency [8] | Potency [9] | Potency [12] | Potency [13] | Potency [14]

COC(Cc1ccccc1)OC
inactive: Potency [1] | Potency [2] | Potency [3] | Potency [4] | outcome [5] | Potency [6] | Potency [7] | Potency [8] | Potency [9] | Potency [11] | Potency [12] | Potency [13] | Potency [14]

CC(O)C1CCCCC1 (stereo not given)
inactive: Potency [1] | Potency [2] | Potency [3] | Potency [4] | outcome [5] | Potency [6] | Potency [7] | Potency [8] | Potency [9] | Potency [10] | Potency [12] | Potency [13] | Potency [14]

CCOC(=O)C1=C(C)NC(C)=C(C(=O)OC)C1c1cccc([N+](=O)[O-])c1 (stereo not given)
inactive: Potency [1] | Potency [2] | Potency [3] | Potency [4] | outcome [5] | Potency [6] | Potency [7] | Potency [8] | Potency [9] | Potency [11] | Potency [12] | Potency [13] | outcome [15]

CCN(CCO)CCCC(C)Nc1ccnc2cc(Cl)ccc12 (stereo not given)
inactive: activity change, negative = cytotoxicity [1] 1.38% [at 5.95 µM] | viability change, negative = cytotoxic [2] -0.399% [at 6.95 µM] | activity, negative = cytotoxic [3] 7.84% [at 6.95 µM] | activation [4] -0.628% [at 6.95 µM] | activity change, negative = cytotoxicity [5] 5.2% [at 6.95 µM] | activity, negative = cytotoxicity [6] 0.752% [at 8.39 µM] | activity change, negative = inhibition [7] 13.3% [at 8.39 µM] | viability change, negative = cytotoxic [8] 2.23% [at 6.97 µM] | activation [16] 7.66% [at 6.98 µM] | activity change, negative = cytotoxicity [10] -6.26% [at 6.97 µM] | activity change, negative = cytotoxicity [11] 0.797% [at 8.39 µM] | activity, negative = inhibition [12] -1.6% [at 8.39 µM] | activation [13] 0.716% [at 8.36 µM] | viability change, negative = cytotoxic [14] -2.66% [at 8.39 µM]

CC(C)(C)C(=O)OCOP(=O)(COCCn1cnc2c(N)ncnc21)OCOC(=O)C(C)(C)C
inactive: Potency [1] | Potency [2] | Potency [3] | Potency [4] | outcome [5] | Potency [6] | Potency [8] | Potency [9] | Potency [11] | Potency [14]
active: Potency [7] 11.9 µM | Potency [12] 3.76 µM

CCCCOCCOCCOCCOCCO
inactive: Potency [1] | Potency [3] | Potency [4] | outcome [5] | Potency [6] | Potency [7] | Potency [8] | Potency [9] | Potency [10] | Potency [11] | Potency [14]

NCc1ccccc1
inactive: Potency [1] | Potency [2] | Potency [3] | Potency [4] | outcome [5] | Potency [6] | Potency [7] | Potency [8] | Potency [9] | Potency [10] | Potency [11] | Potency [14]

CCN(CC)CCOc1ccc2c(c1)C(=O)c1cc(OCCN(CC)CC)ccc1-2
active: Potency [14] 11.9 µM
inactive: Potency [3] | Potency [4] | outcome [5] | Potency [6] | Potency [7] | Potency [8] | Potency [9] | Potency [11] | Potency [12]

CC(C)c1ccc2c(C(C)C)cc(C(C)C)c(S(=O)(=O)O)c2c1
inactive: Potency [1] | Potency [2] | Potency [3] | Potency [4] | outcome [5] | Potency [6] | Potency [7] | Potency [8] | Potency [16] | Potency [10] | Potency [11] | Potency [12] | Potency [13] | Potency [14]

CCC(C)N(C)C(=O)c1cc2ccccc2c(-c2ccccc2Cl)n1 (stereo not given)
inactive: Potency [1] | Potency [2] | Potency [3] | Potency [4] | outcome [5] | Potency [6] | Potency [7] | Potency [8] | Potency [9] | Potency [11] | outcome [15]

CCOC(=O)CC(C)C
inactive: Potency [1] | Potency [2] | Potency [3] | Potency [4] | outcome [5] | Potency [6] | Potency [7] | Potency [8] | Potency [9] | Potency [10]

C=Cc1c(C)c2cc3[nH]c(cc4nc(cc5nc(cc1[nH]2)C(C)=C5CCC(=O)O)C(CCC(=O)O)=C4C)c(C)c3C=C
inactive: Potency [2] | Potency [3] | Potency [4] | outcome [5] | Potency [6] | Potency [8] | Potency [16] | Potency [10] | Potency [11] | Potency [12] | outcome [17] | outcome [18]
active: Potency [7] 26.6 µM

C[Si](C)O[Si](C)(C)O[Si](C)(C)O[Si](C)C
inactive: Potency [1] | Potency [2] | Potency [3] | Potency [4] | outcome [5] | Potency [6] | Potency [7] | Potency [8] | Potency [9] | Potency [10] | Potency [11] | Potency [13] | Potency [14]

C=C(C)C(=O)OC(C)C
inactive: Potency [2] | Potency [3] | Potency [4] | outcome [5] | Potency [6] | Potency [7] | Potency [8] | Potency [16] | Potency [10] | Potency [11] | Potency [12] | Potency [14]

C[C@H](CCC(=O)O)[C@H]1CC[C@H]2[C@@H]3[C@H](O)C[C@@H]4C[C@H](O)CC[C@]4(C)[C@H]3CC[C@]12C
inactive: Potency [1] | Potency [3] | Potency [4] | outcome [5] | Potency [6] | Potency [7] | Potency [8] | Potency [9] | Potency [11] | Potency [12] | Potency [13]
